Reference: the emibetuzumab library of Makowski et al. (2022)
This is one part of the list. The hit rate among all sequences tested is not known here.

B1: VH:VL chains; a variant is named by its letters at X, in order (parent)
chain 1: QVQLVQSGAEVKKPGASVKVSCKASGYTFTDYXMHWVRQAPGQGLEWMGXVNPNXXXTTYNQKFEGRVTMTTDTSTSTAYMELRSLRSDDTAVYYCARXNXLDXWGQGTTVTVSS
chain 2: DIQMTQSPSSLSASVGDRVTITCSVSSSVSSIYLHWYQQKPGKAPKLLIYSTSNLASGVPSRFSGSGSGTDFTLTISSLQPEDFATYYCQVYSGYPLTFGGGTKVEIK

Variants of: B1
Test: yeast display scFab, FACS + sequencing
Settings: with MET
How it was run: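 Round-3 sorted and input populations from a heavy-chain CDR mutant scFab yeast library were deep sequenced in two replicates. Sorting used FACS on cells labelled for 3 h at room temperature with 1 nM HGFR-Fc and anti-Myc in PBSB with 1% milk, keeping the top 50% antigen-positive cells. Any sequence seen in both antigen-positive samples was called a binder, while one seen only in the input was called a non-binder.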

| Variant | antigen binding call |
| --- | --- |
| DARGAYLV | no binding |
| YRGKAAGV | binds |
| YTGTSAGV | no binding |
| YRAGDFGV | no binding |
| YRGKAFGV | binds |
| FRARGAAY | binds |
| YKARGAVY | binds |
| VRARGAAD | binds |
| VTGTGAAD | no binding |
| VAEGDAAD | no binding |
| YRARGAAY | binds |
| YKGRSAVY | no binding |
| VKAASAVY | no binding |
| DRRANFLY | no binding |
| DREEGDGS | no binding |
| YKARGAAY | binds |
| DKATGDAY | no binding |
| VEGTSAAY | no binding |
| VRARGAAY | binds |
| FRRTDFVA chain 1 C22Y | no binding |
| ARGRGSVA | binds |
| ARKTGAGA | no binding |
| AEEEGSAA | no binding |
| ARRRGSAA | binds |

| Variant | antigen binding call |
| --- | --- |
| ARRRGAAA | binds |
| AETKGAAA | no binding |
| ARGRSDVA | no binding |
| ARGRGSAA | binds |
| VETTDSWV | no binding |
| VAERSFGV | no binding |
| VEEAAAGV | no binding |
| FTRESFAA | no binding |
| ARAGSAWA | no binding |
| ARAGGAAA | binds |
| ARAGDAVA | no binding |
| SKGRSDVF | no binding |
| SKGRGAGS | binds |
| DAGKGAGD | no binding |
| SKGKGAGF | binds |
| YKGKGFGF | no binding |
| SKGKGAGD | binds |
| YKGKGAGF | binds |
| YKGKGSGF | binds |
| DGEGGDWD | no binding |
| VGRTSFGF | no binding |
| YKAGGFWF | no binding |
| YKGKGSLF | binds |
| YKAGGSLF | binds |

| Variant | antigen binding call |
| --- | --- |
| VKGRADWF | no binding |
| VTGEDDVV | no binding |
| VKGRADAV | no binding |
| SRGRGSLS | binds |
| ARGRGSSS | binds |
| SRGRGSSS | binds |
| SGTADSSS | no binding |
| SRGRGVLV | no binding |
| AATTDSSS | no binding |
| SAGRGDGS | no binding |
| SEGRGDGA | no binding |
| AKTKSDGV | no binding |
| ATGGDSGD | no binding |
| VKGRGVGA | binds |
| AKGRGDGA | no binding |
| YAGRGDGA | no binding |
| YKGRGVGA | binds |
| VEGRGDGA | no binding |
| VTGGGDGS | no binding |
| VRARGDGY | binds |
| VRGGDDGV | no binding |
| VTGGDDGY | no binding |
| VRGGGDGY | binds |
| VRGGSDGY | binds |

| Variant | antigen binding call |
| --- | --- |
| VEARGDGA | no binding |
| VAGTGDGY | no binding |
| ARERGDGY | no binding |
| DAERTDGV | no binding |
| AEAGADVV | no binding |
| VTEGGALA | no binding |
| YAREGSGA | no binding |
| YTREGAVA | no binding |
| YRRRGSLA | binds |
| YRREGSLA | binds |
| VRRRGALA | binds |
| VAEKGALA | no binding |
| YRRRGALA | binds |
| VKGRADSV | no binding |
| YREETSGA | no binding |
| YRRGGALA | binds |
| YRRRSSLA | binds |
| FRARGAGA | binds |
| FEAGDSGA | no binding |
| FKAGGSGA | no binding |
| FAARDSGA | no binding |
| FRAGGAGA | binds |
| FRAGGSGA | binds |
| FRARGSGA | binds |

| Variant | antigen binding call |
| --- | --- |
| ARARGSGA | no binding |
| DKGEGDLA | no binding |
| VEEEGSGA | no binding |
| YRREGSVV | binds |
| YRRGGSAV | binds |
| DRRGSDAV | no binding |
| YKREGSAV | no binding |
| YRRGSSAV | binds |
| YRREGSAV | binds |
| VATRAVGA | no binding |
| VKGRSDAS | no binding |
| DTGGGDAA | no binding |
| FRRGSSAV | binds |
| FTREASAV | no binding |
| VTTKSSAV | no binding |
| VRRGSSAV | binds |
| VRRGSDGV | no binding |
| VRTEDDWY | no binding |
| SEEEGDVA | no binding |
| YTTGGDVA | no binding |
| VTAGDDGS | no binding |
| DTTGSDVF | no binding |
| YRTRSSAV | binds |
| YRTRSAAV | binds |

| Variant | antigen binding call |
| --- | --- |
| YRRRGSSF | binds |
| YRRRGASF | binds |
| STGGNDAD | no binding |
| YKGKGFGA | no binding |
| YKGKGALA | binds |
| YKGKGSLA | binds |
| YKAGGALA | binds |
| YKAGGFGA | no binding |
| YKGEGDLA | no binding |
| FAAETDVF | no binding |
| AARADDWD | no binding |
| DTGEDDVY | no binding |
| SAGEGSLV | no binding |
| DRAETDVY | no binding |
| SAAGGASD chain 1 L45S | no binding |
| YTTKSDGV | no binding |
| VTGTGDGA | no binding |
| STGGDDGA | no binding |
| FARAAALD | no binding |
| DARGGSLD | no binding |
| FRRGGALD | binds |
| FRRGGSLD | binds |
| FREGGALD | binds |
| YRRGGALD | binds |

| Variant | antigen binding call |
| --- | --- |
| YARGGDLD | no binding |
| VEKEGDGA | no binding |
| AKAGSYGV | no binding |
| FRKGGSLD | binds |
| FRGGGDWD | no binding |
| FRGGGSLD | binds |
| ARRGSSLD | binds |
| FRAEGSLD | binds |
| ATGRASLD | no binding |
| YTEGDDWY | no binding |
| SEARSDGF | no binding |
| DAKENDVA | no binding |
| YTGGDDVD | no binding |
| FRKGTALD | binds |
| FRGKGAGA | binds |
| FRGKGSGA | binds |
| FREKGDLA | binds |
| FKGKGFGA | no binding |
| FRGKGSLA | binds |
| FRTKSDLA | no binding |
| VKEKGDLA | no binding |
| FKGKGSGA | no binding |
| DAKKNASF | no binding |
| VTREGAVA | no binding |

| Variant | antigen binding call |
| --- | --- |
| YTEGDDGA | no binding |
| FRGKGAAA | binds |
| FRGKSAAA | binds |
| VTGRAAWV | no binding |
| YRRRGDVY | binds |
| YRRRGAVY | binds |
| YTERGDVY | no binding |
| YRRRGFWY | no binding |
| YRAGDDVY | no binding |
| STTGSASF | no binding |
| FKGRGSSS | binds |
| FKGRDSGS | no binding |
| FKGRGSLS | binds |
| VGATSVSF | no binding |
| YARADDGS | no binding |
| VEAGDAGS | no binding |
| DAEKGAWA | no binding |
| YRTRDDVY | no binding |
| YRGRDYGV | no binding |
| FRGRDDLV | no binding |
| YRTRDDVV | binds |
| FRTRDFLV | no binding |
| YRTRDAWV | binds |
| YRTRDALV | binds |

| Variant | antigen binding call |
| --- | --- |
| ARGRDAWV | no binding |
| VRTEDAWV | no binding |
| YRGRDALV | binds |
| DRGRDDVV | no binding |
| YARADDGD | no binding |
| YAAETDVF | no binding |
| VKEKGDGS | no binding |
| VKGTGFLD | no binding |
| YRAKGALA | binds |
| YRAKGSLA | binds |
| ATGANAAV | no binding |
| AGGRSFVF | no binding |
| YEGRNVGV | no binding |
| VAGTGDLA | no binding |
| DEGGTDWD | no binding |
| YRAKGVGA | binds |
| YRAKGAGA | binds |
| YRAKGYGA | no binding |
| SARGGYWY | no binding |
